# Experimental data from PubChem BioAssay (NCATS).
# “And” between values parts separate entries of the source, which are not always exact repeats. Equal values may be shown once. Results filed as inconclusive are left out. A call without a number means that no potency is given here. A number with no mark means an inactive call. The source made the active and inactive calls. Calls follow the shape of the dose curve; as a rule, active = well fitted cell-killing curve with a large enough effect; inconclusive = small, poorly fitted or top-dose-only effect, or effect the other way; inactive = no such curve, though single readings can be large or run the other way.
# Assays:
# [1] = Viability qHTS for spleen associated tyrosine kinase inhibitor (SYKi) naive MV4-11 cells (AID 1963823); conditions: MV4-11 AML viability, CellTiter-Glo luminescence, 72 h; series mostly up to 45 µM; also: nearly all actives have a fitted effect of over 40% in size
# Summary of the method: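 qHTS, SYK inhibitor-naive MV4-11; 500 cells/well; 72 hr compound exposure, 37 C; CellTiter-Glo added, 10 min RT; luminescence read.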
# [2] = Viability qHTS for spleen associated tyrosine kinase inhibitor (SYKi) drug resistant MV4-11 cells (AID 1963824); conditions: SYKi-resistant MV4-11 viability, CellTiter-Glo, 72 h; series mostly up to 45 µM; also: nearly all actives have a fitted effect of over 35% in size
# Summary of the method: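 SYK-inhibitor-resistant MV4-11 AML cells were seeded at 500 per well onto compound and cultured 72 hours (37 °C, 5% CO2). CellTiter-Glo was then added, and after 10 min at room temperature, luminescence gave viability.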
# Potency is read from the fitted curve at half-maximal effect.
Compound,Potency [1],Potency [2],viability (% of control) [1],"viability, % of control [2]"
Cc1cc2c(N3CCCC3)nc(N3CCCC3)nc2n1C,8.2 µM (active),7.31 µM (active),–,–
COC1=CC(=O)C[C@@H](C)[C@]12Oc1cc(OC)cc(OC)c1C2=O,inactive,inactive,–,–
CC1=CC(=O)C(C(C)C)=C/C1=N/OC(=O)c1ccccc1C,5.17 µM (active),4.61 µM (active),–,–
OC1(CN2CCC(COc3noc4cccc(O[C@@H]5CCOC5)c34)CC2)CCOCC1,inactive,inactive,–,–
Clc1ccc(Cn2c(CN3CCCC3)nc3ccccc32)cc1,14.8 µM (active),15 µM (active) and 14.8 µM (active),–,–
N#Cc1ccc2[nH]c(O)c(-c3ccc(CN4CCOCC4)cn3)c2c1,inactive,inactive,–,–
CC(C)C1=CCC(C)(O)C(OC2OC(CO)C(O)C(O)C2O)C1 (configuration not stated),inactive,inactive,–,–
C/C(=C\C=C\C(C)C1CCC2(C)C3CCC4C(C)(C)C(=O)CCC45CC35CCC12C)C(=O)O (configuration not stated),inactive,6.32 µM (active),–,–
O=C1C=CC2OC(c3ccccc3)C(O)C2O1 (configuration not stated),6.51 µM (active),4.11 µM (active),–,–
CC(O)(C(=O)O)C1CCC2(C)C1CCC1(C)C2CCC2C3(C)CCC(O)C(C)(COC4OC(CO)C(O)C(O)C4O)C3CCC21C (configuration not stated),inactive,inactive,–,–
COc1c2c(c(C)c3c1C(=O)OC3)OC1(C)CC(O)C34OC(O)(CCC3(C)C1C2)OC4(C)C (configuration not stated),inactive,inactive,–,–
O=C(NC1CCN(CCCCC2(C(=O)NCC(F)(F)F)c3ccccc3-c3ccccc32)CC1)c1ccccc1-c1ccc(C(F)(F)F)cc1,2.59 µM (active),2.59 µM (active),–,–
CC(=O)O[C@@](C)(C(=O)/C=C/C(C)(C)O)[C@H]1[C@H](O)C[C@@]2(C)[C@@H]3CC=C4[C@@H](C=C(O)C(=O)C4(C)C)[C@]3(C)C(=O)C[C@]12C,0.317 µM (active),0.252 µM (active),–,–
COc1cccc(-c2cn(-c3ccc(CCN4CCC(O)CC4)cc3)c3ncnc(N)c23)c1,2.06 µM (active),2.31 µM (active),–,–
COc1ccc(CN2CCN(C(c3ccc(F)cc3)c3ccc(F)cc3)CC2)c(OC)c1OC,15 µM (active) and 14.6 µM (active),21.1 µM (active) and 16.4 µM (active),–,–
CC1(C)CC[C@]2(C(=O)O)[C@H](O)C[C@]3(C)C(=CCC4[C@@]5(C)CC[C@H](O[C@@H]6OC[C@@H](O)[C@H](O)[C@H]6O)[C@@](C)(C(=O)O)C5CC[C@]43C)[C@@H]2C1 (some centres not stated),inactive,inactive,–,–
CCOC(=O)c1cnn(-c2ccc(NC(=O)C(Cl)=C(Cl)Cl)cc2)c1C(F)(F)F,0.58 µM (active),0.366 µM (active),–,–
CCC(=O)N1CCc2cc(OC)c(O)cc2C1,inactive,inactive,–,–
CC1(C)C=Cc2c(ccc3c2N=C2C(C)(C)[C@@H]4C[C@]56CCCN5C(=O)[C@@]4(C[C@]23O)NC6=O)O1,inactive,inactive,–,–
CC1(C)CC[C@]2(C(=O)O[C@@H]3O[C@H](CO)[C@@H](O)[C@H](O)[C@H]3O)CC[C@]3(C)C(=CCC4[C@@]5(C)CC[C@H](OC6OC(C(=O)O)C(OC7OC(CO)C(O)C(O)C7O)C(O)C6O)C(C)(C)C5CC[C@]43C)C2C1 (some centres not stated),–,–,86.6% [at 9.25 µM],91.6% [at 9.25 µM]
C/C(=N\N=C(N)N)c1cc(NC(=O)CCCCCCCCC(=O)Nc2cc(/C(C)=N/N=C(N)N)cc(/C(C)=N/N=C(N)N)c2)cc(/C(C)=N/N=C(N)N)c1,18.4 µM (active),9.2 µM (active),–,–

Compound,Potency [1],Potency [2],viability (% of control) [1],"viability, % of control [2]"
CC(C)(O)c1ccc2c(c1)C(O)C[C@H]1[C@](C)(C(=O)O)CCC[C@]21C (some centres not stated),inactive,inactive,–,–
CCCCC(=O)N(Cc1ccc(-c2ccccc2-c2nn[nH]n2)cc1)C(C(=O)O)C(C)C (configuration not stated),inactive,inactive,–,–
C1CCC[C@H]2CCCN3CC[C@@H](CCCCCC[C@@H]4CCCN5CC[C@@H](CC1)O[C@@H]45)O[C@@H]23,–,–,90.7% [at 0.177 µM],87.9% [at 0.177 µM]
COC(=O)C12C(=O)C(C)=C(O)C1(C)C(C)=CC1C34CCC(OC3=O)C(C)(C)C4CCC12C (configuration not stated),inactive,inactive,–,–
CC(C)C(N)C(=O)OCCOCn1cnc2c(=O)[nH]c(N)nc21 (configuration not stated),inactive,inactive,–,–
CN[C@H]1CCN(C(=O)c2ccc(Nc3ncc(F)c(-c4cnc(C)n4C(C)C)n3)cc2)C1,0.058 µM (active),0.0517 µM (active),–,–
c1nc(NCC2CCOC2)c2cc(-c3ccc4c(c3)OCO4)ccc2n1 (configuration not stated),20.6 µM (active),18.4 µM (active),–,–
CC1[C@@H](O)[C@@H](O)C2[C@]3(C)C(C[C@H]4OC(=O)[C@H](O)[C@]1(O)[C@@]24C)C(C)(O)C[C@H](O)[C@H]3O (some centres not stated),inactive,inactive,–,–
Cc1cc(C)nc(SCC(=O)Nc2ncc(Cc3cccc4ccccc34)s2)n1,7.31 µM (active),10.3 µM (active),–,–
CCN(CC)C(=O)c1ccc(Nc2nc(OCC3CCCCC3)c3[nH]cnc3n2)cc1,1.03 µM (active),1.46 µM (active),–,–
CN(C)CC(c1ccc(O)cc1)C1(O)CCCCC1 (configuration not stated),inactive,inactive,–,–
COc1cc(-c2ccc(O)cc2)c(OC)c(O)c1C1=CC(=O)OC1CC(=O)O (configuration not stated),inactive,inactive,–,–
CCC(C)C(=O)O[C@H]1[C@@H](O[C@H]2O[C@H](CO)[C@@H](O)[C@H](O)[C@H]2O)O[C@H](CO)[C@@H](O)[C@@H]1O (some centres not stated),inactive,inactive,–,–
CCN1CCN(Cc2ccc(NC(=O)c3ccc(C)c(Oc4ccnc5[nH]ccc45)c3)cc2C(F)(F)F)CC1,0.0255 µM (active),0.0718 µM (active),–,–
COc1cc(C2c3cc(O)c(OC)cc3CC(CO)C2CO)ccc1O (configuration not stated),inactive,inactive,–,–
COC(=O)c1ccnc(-c2cc(C(=O)Nc3ccc(C4(N)CC4)cc3)ccn2)c1,inactive,inactive,–,–
COc1cc(N)c(Cl)cc1C(=O)NC[C@@H]1CCN2CCC[C@@H]12,inactive,inactive,–,–
CC(=O)C1=C(O)C=C2Oc3c(C(C)=O)c(O)c(C)c(O)c3[C@]2(C)C1=O,inactive,inactive,–,–
C/C=C1\[C@H](O[C@@H]2O[C@H](CO)[C@@H](O)[C@H](O)[C@H]2O)OC=C(C(=O)OCCc2ccc(O)cc2)[C@H]1CC(=O)OCCc1ccc(O)cc1,inactive,inactive,–,–
CC1CC(O)CC(C)(C)C1(O)CCO (configuration not stated),inactive,inactive,–,–
CC(C)(C)[C@H](NC(=O)c1ccc(N)c(Cl)c1)C(=O)N1CCC[C@H]1C(=O)N[C@H](C#N)CC(=O)O,inactive,inactive,–,–

Compound,Potency [1],Potency [2],viability (% of control) [1],"viability, % of control [2]"
CC1CCC2(C(=O)OC3OC(COC4OC(CO)C(O)C(O)C4O)C(O)C(O)C3O)CCC3(C)C(=CCC4C5(C)CCC(O)C(C)(C(=O)O)C5CCC43C)C2C1(C)O (configuration not stated),–,–,98.4% [at 9.25 µM],98.8% [at 9.25 µM]
CCN(CC)Cc1cccc(/C=C/c2nc3ccc(F)cc3c(=O)n2-c2ccccc2Cl)n1,11.6 µM (active),9.2 µM (active),–,–
C=C(C(=O)OC)C1C(O)CC2(C)C(=O)CCC(O)(CO)C2C1O (configuration not stated),inactive,inactive,–,–
OC[C@H]1O[C@@H](Oc2cc(O)c3c(c2)O[C@@H](c2ccc(O)cc2)[C@H](O)C3)[C@H](O)[C@@H](O)[C@@H]1O,inactive,inactive,–,–
CC1(C)CCC2(C(=O)OC3OCC(O)C(O)C3O)CCC3(C)C(=CCC4C5(C)CC(O)C(OC6OC(COC7OCC(O)C(O)C7O)C(O)C(O)C6O)C(C)(C)C5CCC43C)C2C1 (configuration not stated),–,–,68.8% [at 9.25 µM],78.5% [at 9.25 µM]
CC12CC34CC(O)C5C(CO)(CO)CC(=O)CC5(C)C3CC1C2C4 (configuration not stated),inactive,inactive,–,–
C=C1C(=O)O[C@@H]2/C=C(\CO)CC/C=C(/C=O)C[C@H](O)[C@@H]12,4.11 µM (active),3.26 µM (active),–,–
CCNc1nc2c(ncn2[C@H]2C[C@H](O)[C@@H](CO)O2)c(=O)[nH]1,inactive,inactive,–,–
NC1CCCCN(c2c(F)cc3c(=O)c(C(=O)O)cn(C4CC4)c3c2Cl)C1 (configuration not stated),inactive,inactive,–,–
COc1cc2ncnc(Sc3nnc(C)s3)c2cc1OC,0.82 µM (active),1.16 µM (active),–,–
CO[C@H]1C=C2C(CC[C@H](O[C@@H]3O[C@H](CO)[C@@H](O)[C@@H](O)[C@H]3O)C2(C)C)[C@]2(C)CC[C@]3(C)C([C@H](C)C(O)C(C=C(C)C)O[C@@H]4O[C@H](CO)[C@@H](O)[C@@H](O)[C@H]4O)CC[C@@]3(C)C12 (some centres not stated),–,–,86.9% [at 9.25 µM],90.7% [at 9.25 µM]
CCCC(CCC)C(=O)NCc1ccc2c(cnn2-c2ccccc2OC)c1,10.3 µM (active),8.2 µM (active),–,–
COc1cc(O[C@@H]2O[C@H](CO[C@H]3OC[C@](O)(CO)[C@H]3O)[C@@H](O)[C@H](O)[C@H]2O)cc(OC)c1O,inactive,inactive,–,–
CC/C=C/C(O)C(O)C1=C(C)C(=O)C2(O1)C(=O)NC(OC)(C(=O)c1ccccc1)C2O (configuration not stated),inactive,inactive,–,–
C=CC1(C)C=C2C(=O)CC3C(C)(C)CCCC3(C(=O)O)C2(O)CC1 (configuration not stated),inactive,inactive,–,–
C/C=C/[C@@H]1C=C[C@@H]2C[C@H](C)CC[C@H]2[C@]1(C)/C(O)=C1/C(=O)[C@@H](CO)N(C)C1=O,14.3 µM (active),16.1 µM (active),–,–
CC(CCC1C(C(=O)O)=CC(=O)CC1(C)C)O[C@@H]1O[C@H](CO)[C@@H](O)[C@H](O)[C@H]1O (some centres not stated),inactive,inactive,–,–
COc1ccc(CC2NCCc3c2[nH]c2ccc(C)cc32)cc1OC (configuration not stated),9.2 µM (active),7.31 µM (active),–,–
C=CC(C)(CC/C=C(\C)C(=O)OC)OC1OC(COC(=O)CC(C)(O)CC(=O)O)C(OC2OC(CO)C(O)C(O)C2O)C(O)C1O (configuration not stated),inactive,inactive,–,–
